From PubChem
Shown are actives, neighbours in structure and some others; about 19% of the full set was active somewhere.
TDP1 block = inhibitors of human tyrosyl-DNA phosphodiesterase TDP1; Potency, µM (doses to about 130 µM), for inactives: at the highest dose activity change, negative = inhibition, most hits filed as inhibitors; AID 485290; recombinant TDP1, AlphaScreen DNA substrate cleavage; hit rate 0.28% among 350,000; note: potency is the fitted concentration of half-maximal effect; % is set by controls: 0 for no effect and ±100 for the full control effect; nearly all actives have a fitted effect of over 40% in size
Target sequence (Q9NUW8 whole entry, looked up): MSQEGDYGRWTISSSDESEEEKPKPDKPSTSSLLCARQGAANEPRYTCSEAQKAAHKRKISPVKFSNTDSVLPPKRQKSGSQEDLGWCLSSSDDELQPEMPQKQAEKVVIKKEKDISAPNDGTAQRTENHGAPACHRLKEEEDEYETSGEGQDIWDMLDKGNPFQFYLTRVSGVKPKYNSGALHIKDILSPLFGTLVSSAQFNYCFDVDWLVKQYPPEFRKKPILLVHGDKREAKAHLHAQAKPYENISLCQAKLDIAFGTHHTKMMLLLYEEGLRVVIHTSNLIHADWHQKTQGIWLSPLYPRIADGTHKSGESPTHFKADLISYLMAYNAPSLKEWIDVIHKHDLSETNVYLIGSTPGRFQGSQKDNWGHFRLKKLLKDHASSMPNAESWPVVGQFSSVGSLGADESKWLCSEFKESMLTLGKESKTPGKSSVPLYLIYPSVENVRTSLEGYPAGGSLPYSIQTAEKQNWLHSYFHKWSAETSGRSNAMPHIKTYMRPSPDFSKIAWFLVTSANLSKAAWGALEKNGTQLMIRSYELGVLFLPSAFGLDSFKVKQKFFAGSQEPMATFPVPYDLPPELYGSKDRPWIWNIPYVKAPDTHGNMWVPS
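Steps: enzyme plus compound, 15 min RT; add biotin/phosphotyrosine-FITC oligonucleotide (15 nM final), react 5 min; add donor/acceptor beads (10 ug/ml final), 10 min; read AlphaScreen. Tdp1 at 1 nM final.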
DT40 TDP1 CPT = growth inhibition of DT40 Tdp1-/-;hTDP1 cells with camptothecin (screen for TDP1 inhibitors) | chicken DT40 Tdp1-/-;hTDP1 cells + 20 nM CPT, ATP luminescence, 48 h | Potency, µM (series often up to 46.2 µM), for inactives: at the highest dose activity change, negative = growth inhibition, usual class: inhibitors | hit rate 12% among 420,000 | AID 686979; note: potency is the fitted concentration of half-maximal effect; % is set by controls: 0 for no effect and ±100 for the full control effect; nearly all actives have a fitted effect of over 55% in size
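Cell growth measured by CellTiter-Glo luminescence after a minimum 48 h, 37 C compound exposure with 20 nM CPT in Tdp1-knockout DT40 cells stably expressing hTDP1, seeded 400/well; qHTS titration format.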
HepG2 viability = kills HepG2 cells in TGF-b inhibitor counter-screen | HepG2 CAGA-GFP viability, ATP luminescence, 18 h | hit rate 0.76% among 410,000 | Potency, µM (top dose mostly 46.1 µM), without a hit: at the top dose activity change, negative = cytotoxicity, most hits filed as cytotoxic; note: potency is the fitted concentration of half-maximal effect
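HepG2 CAGA-GFP cells (1000/well, DMEM with 1% FBS) received compound, then TGF-beta at 500 pg/mL final, and were incubated 18 hours at 37 degrees C. Viability was read by CellTiter-Glo luminescence. Media-only wells were set as complete cell-killing and DMSO as no toxicity.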
TGFb inhibitor = blocks TGF-b signaling | hit rate 1.2% among 410,000 | Potency, µM (top dose mostly 46.1 µM), for the others: at the highest dose activity, negative = inhibition, most hits filed as inhibitors | HepG2 CAGA-GFP TGF-b/SMAD3 reporter, GFP fluorescence, 18 h; TGF-beta stimulated, 500 pg/mL final; note: potency is the fitted concentration of half-maximal effect; % is set by controls: 0 for no effect and ±100 for the full control effect; nearly all actives have a fitted effect of over 65% in size
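HEPG2 CAGA-GFP, 1000 cells/well; 2 h settle, 37 C; cpd via pin tool; TGF-b 500 pg/mL final; 18 h, 37 C; GFP imaging ex488/em500-530; %Activity normalised to -TGF-b and +DMSO controls; CRC fit, curve class.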
DT40 TDP1 no CPT = qHTS for Inhibitors of human tyrosyl-DNA phosphodiesterase 1 (TDP1): qHTS in cells in absence of CPT | DT40 Tdp1-/- hTDP1 cells, no CPT, ATP luminescence, 48 h | Potency, µM (highest dose often 46.2 µM), without a hit: at the top dose activity change, negative = growth inhibition, usual class: inhibitors | hit rate 15% among 420,000 | AID 686978, 2013; note: potency is the fitted concentration of half-maximal effect; % is set by controls: 0 for no effect and ±100 for the full control effect; nearly all actives have a fitted effect of over 55% in size
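Readout: luminescence from CellTiter-Glo after 30 min in the dark at RT. Cells: DT40 Tdp1-/- with stable hTDP1, 400/well. Exposure: compounds alone, ≥48 hr, 37 °C.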
IL1B secr inh = blocks inflammasome-driven IL-1 beta release; THP-1 LPS/ATP IL-1B secretion, AlphaLISA, 16 h; active compounds read low; activity change, % at 57.5 µM; hit rate 4.7% among 360,000; in the data active = activity change below about -50%; inconclusive = mostly about -30% to -49%; note: % is set by controls: 0 for no effect and ±100 for the full control effect
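THP-1 cells pretreated 1 hr with compounds (up to 57.5 uM final), then stimulated with LPS (250 ng/mL final) plus ATP (1.25 mM final); secreted IL-1B measured by AlphaLISA after 16 hr, decreased signal indicating inhibition.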
Numbers without * were called inactive; ? = inconclusive; . = no result shown; [ ] = another dose, or the depositor's remark. Unless noted, calls come from the whole dose curve; as a rule, active = well fitted curve in the direction sought with a large enough effect; inconclusive = small, poorly fitted or top-dose-only effect, or another doubt; inactive = no such curve, though single readings can be large; an effect the other way counts as inactive or inconclusive.

SMILES	TDP1 block	DT40 TDP1 CPT	HepG2 viability	TGFb inhibitor	DT40 TDP1 no CPT	IL1B secr inh
O=C1CN(C(=O)/C=C/c2ccc(Br)cc2)CCN1	.	3%	0%	-5%	0%	-22
CCOC(=O)C1CCN(C(=S)NC(=O)c2cccs2)CC1	.	-26%	16%	18%	?	32
Cc1ccc(CN2CCSc3ccc(C(=O)NCC(C)c4ccccc4)cc32)cc1 (centres undefined)	9%	?	-6%	0%	23µM*	.
OC(CNCc1ccc(Cl)cc1)(c1ccccc1)c1ccc(F)cc1 (centres undefined)	-8%	?	-40%	?	23µM*	-67*
COc1cc2c(cc1OC)C(c1cccc(F)c1)CC(=O)N2 (centres undefined)	.	-13%	3%	-3%	?	19
COc1ccc(Br)cc1/C(C)=N/NC1=NCCN1	3%	8.2µM*	-31%	?	15µM*	-76*
CCOc1ccc2nc(N3CCCC(C(=O)Nc4ccc(CC)cc4)C3)sc2c1 (centres undefined)	-5%	16µM*	1%	-18%	10µM*	.
CC(=O)c1ccc(N2CCN(c3nc4c(S(=O)(=O)c5ccc(C)c(C)c5)nnn4c4ccc(Cl)cc34)CC2)cc1	2%	0%	5%	10%	0%	.
O=C(COc1ccccc1)NCC(=O)N/N=C/c1ccc(O)cc1O	4%	?	-15%	?	16µM*	120
COc1ccc(C(CNC(=O)c2ccc(Cl)c(S(=O)(=O)N3CCCC3)c2)N2CCCC2)cc1 (centres undefined)	0%[56.1 µM]	-20%	-28%	-22%	?	?
O=C(CSc1nc2c(c(C(F)(F)F)n1)CCc1ccccc1-2)NCc1ccco1	8%	16µM*	-9%	-3%	26µM*	29
CC[C@]12CCCN3CCc4c(n(c5ccccc45)C(=O)C1)[C@@H]32	.	6%	-19%	-4%	6.5µM*	16
COC(=O)c1ccc(CN2C[C@H](Sc3ccccn3)C[C@H]2C(=O)N(C)C)cc1	.	-9%[9.04 µM]	.	.	-19%	.
CC(C)(C)c1ccc(NC(=O)N2CCN(c3ccc([N+](=O)[O-])cn3)CC2)cc1	4%	3.3µM*	6%	-29%	8.2µM*	.
COc1cccc(/C=C2\SC(=S)N(c3cccnc3)C2=O)c1OC	0%	0%	1%	6%	4%	34
CCOC(=O)c1c(C)oc2ncnc(N3CCN(c4ccccc4)CC3)c12	6%	8.2µM*	-22%	?	8.2µM*	.
CCCOc1ccc(CCc2n[nH]c(=S)n2Cc2ccccc2)cc1	3%	?	-52%	?	21µM*	-10
Cc1cc(C)c2c(n1)SCC(=O)N2CC(=O)Nc1ccc(Br)c(C)c1	2%	-19%	-27%	-23%	?	-9
Cc1cccc(-c2c3c(=O)n(C)c(=O)n(C)c3c3nnc4ccccc4n23)c1	.	?	-3%	-9%	6.5µM*	12
CC(C)CCn1nc(C(=O)Nc2nc3c(s2)CCCC3)c2ccccc2c1=O	0%	26µM*	-2%	1%	18µM*	.
Cc1cc2ncn(C(=O)c3cc(-c4ccccc4)nc4ccccc34)c2cc1C	-1%	-1%	5%	20%	6%	14
COc1ccc(CNc2ccc3cn[nH]c3c2)c(OC)c1OC	7%	?	-35%	?	?	42
CCCCOc1ccc(S(=O)(=O)N2CCN(c3ccccc3OCC)CC2)cc1	-1%[12.3 µM]	-26%	2%	-21%	?	.
COc1ccc(/C=C/c2cc[n+](C(=O)Cc3ccccc3)cc2)cc1	6%	3.3µM*	3%	0%	2.3µM*	-108*
COc1cc(C)ccc1S(=O)(=O)N1CCN(C23CC4CC(CC(C4)C2)C3)CC1	2%	?	-23%	-6%	16µM*	-6
SMILES	TDP1 block	DT40 TDP1 CPT	HepG2 viability	TGFb inhibitor	DT40 TDP1 no CPT	IL1B secr inh
O=C(NC1=C(Nc2ccc(F)cc2)C(=O)c2ccccc2C1=O)c1ccc(Cl)cc1	2%	21µM*	11µM*	11µM*	?	30
C/C(=N\Nc1nc(C)cc(-c2ccccc2)n1)c1ccc(F)cc1	.	?	-29%	?	7.3µM*	-15
CC(C)=CCC/C(C)=C/CNC(=O)C[C@H]1C[C@H](C(=O)N2CCCCC2)[C@@]2(C)c3[nH]c4cc(-c5ccco5)ccc4c3CCN2C1=O	4%[56.1 µM]	?	-21%	?	21µM*	-67*
Cc1nn(-c2ccccc2)c(N)c1Sc1ccc([N+](=O)[O-])cc1	0%	?	-22%	?	15µM*	?
O=C(Nc1cc(N2CCOCC2)ncn1)c1ccc(F)cc1	5%	-13%	-27%	-9%	5.8µM*	-20
Nc1nc(Nc2ccccc2)nc(N2CCOCC2)c1[N+](=O)[O-]	-1%	-26%	23%	2%	1%	-6
N/C(=N\OC(=O)c1ccoc1)c1ccc(Br)cc1	0%	-8%	4%	-18%	9%	22
CC#Cc1cc2c(cc1O)CCC1C2CCC2(C)C(O)CCC12 (centres undefined)	.	2.9µM*	-1%	?	2.3µM*	0
CCc1ccccc1NC(=O)c1nnn(Cc2ccc(Cl)cc2)c1N	0%	?	-3%	?	13µM*	.
CCOC(=O)c1cccc(NC(=O)COc2ccc3c(C)cc(=O)oc3c2)c1	2%[12.3 µM]	-3%	-22%	-6%	5%	.
CS(=O)(=O)N1CCC2(CC1)CN(C(=O)Nc1cccc(C#N)c1)C2	.	-1%	.	.	4%	.
COc1ccc(C2/C=C\CN(C(=O)C3CCCC3)C(C)C(=O)N2Cc2ccc(F)cc2)cc1 (centres undefined)	9%	.	-17%	?	.	.
CCOC(=O)c1[nH]c2ccc(OCC)cc2c1NC(=O)CN1CCN(c2ccccn2)CC1	6%	?	-3%	11%	16µM*	-12
Cc1ccc(S(=O)(=O)Nc2cccc(-c3ccc4nncn4n3)c2)cc1	-2%	1.8µM*	-12%	-20%	2.3µM*	24
CN(C)c1ccc(/C=C/c2cc[n+](C)c3ccc4ccccc4c23)cc1	.	0.089µM*	-92%	2µM*	?	.
COC1C(O)COC1/C=C/c1ccccc1 (centres undefined)	5%[21 µM]	.	.	.	.	.
COc1ccc(C(=O)Nc2ccccc2-c2nc(-c3ccc(OC)cc3)no2)cc1	11%	-8%	2%	27%	-9%	.
Cc1ccccc1OCC(=O)NNC(=S)NC(=O)c1ccccc1[N+](=O)[O-]	8%	-93%	5%	0%	?	16
CCn1cc(/C=C(\NC(=O)c2ccc(C)cc2)C(=O)NCCCn2ccnc2)c2ccccc21	10%	?	-37%	-1%	21µM*	.
